The panel holds about 83,000 compounds, 20% with a hit somewhere; the sample as a whole holds those more often.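 Negative percent growth values reflect cell death: -40 means 40% of the cells present at the start died, and -100 means all died.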 The source made the active and inactive calls. How the source made its calls: active means growth percent below 10; inactive means the rest.

In the first test the test system is NCI/ADR-RES ovarian. Description: NCI-60 one-dose screen, 48 h (100 = growth as untreated, 0 = no growth, -100 = all killed). The following applies: 10 µM.
For the compound `Cc1cc2c(C)c3cc(C)c(N)cc3nc2cc1N`, the growth was 69.2% (inactive).

As to `CCCCCC(=O)c1ccc(OCCCN2CCN(C(=O)OCC)CC2)cc1`, the growth was 83.3% (inactive).

With `COc1cc(/C=N/NC(=O)c2ccccc2Nc2ccnc(C(F)(F)F)c2)ccc1O`, the growth was 143% (inactive).

Regarding `Cc1ccc(CC#N)cc1C`, the growth is 106% (inactive).

As for `COc1ccc(-c2nc3ncccn3c2-c2nnc(-c3ccc(F)cc3)o2)cc1`, the growth is 93.7% (inactive).

On to `O=[P@@]1(c2ccccc2)O[C@H](COCc2ccccc2)[C@@H](OCc2ccccc2)[C@H](OCc2ccccc2)[C@H]1O`, for which the growth was 73.4% (inactive).

As to `O=C1/C(=C\c2ccc(Cl)cc2)CN(C(=S)Nc2ccccc2)C/C1=C\c1ccc(Cl)cc1`, the growth is 1.25% (active).

Turning to `COc1cc(-c2cc(/C=C/C(=O)c3ccc(Cl)c(Cl)c3)[nH]n2)cc(OC)c1OC`, the growth was 75.1% (inactive).

For the compound `Clc1ccc(Nc2ccnc(NCCCNc3ccnc4cc(Cl)ccc34)n2)cc1`, the growth is 4.05% (active).

On to `O=C1OCC2=C1C(c1ccc(Cl)c(Cl)c1)c1cc3c(cc1N2CCO)OCCO3` (stereo not given), for which the growth is 3.69% (active).

As for `NC(=S)N=Nc1c(O)c2ccccc2c2ccccc12`, the growth is 27.1% (inactive).

In the case of `Cc1cccc(C)c1NC(=O)c1sc2nc3c(cc2c1N)C(=O)CCC3`, the growth is 87.6% (inactive).

In the case of `Nc1ccc2c(c1)C1(CCC2)NC(=O)NC1=O` (stereo not given), the growth was 108% (inactive).

Take `CSc1nc(=O)n(Cc2ccc(Cl)cc2)c(=O)[nH]1`: the growth was 105% (inactive).

In the case of `CN1CCC2(CC1)NC(=O)c1c(c3ccc(Cl)c(Cl)c3n1C)C2C#N` (stereo not given), the growth is 82.4% (inactive).

On to `c1ccc2c(c1)oc1c3cccnc3ccc21`, for which the growth is 99.7% (inactive).

As to `COc1cc(Cl)cc(-c2nn(-c3cccc(NC(=O)Nc4ccc(Cl)c(Cl)c4)c3)cc2-c2ccncc2)c1`, the growth was 8.59% (active).

Turning to `Cc1cn(C2CCCCO2)c(=O)nc1NO` (stereo not given), the growth was 107% (inactive).

With `Cc1ccc(Nc2nnc(-c3cc(-c4ccncc4)n(-c4ccccc4)n3)s2)cc1`, the growth is 59.2% (inactive).

With `CCOC(=O)N/N=C\C(C)=N\NC(=O)OCC`, the growth is 97.9% (inactive).

Regarding `COc1ccc(-c2cc(/C=C3\C(=O)Nc4ccc(Cl)cc43)[nH]n2)cc1OC`, the growth is 91.5% (inactive).

Turning to `CNc1ccc(CSc2ccc(C)cc2)cc1`, the growth is 92.1% (inactive).

`Nc1nc(N)c2c(ccc3nccc32)[nH]1`: the growth was 53.1% (inactive).

With `O=C(O)c1ccc(Cl)cc1Nc1ccc(F)cc1`, the growth is 91.3% (inactive).

On to `CC(C)=CCc1cc(O)cc2c1OC(C=C(C)C)C1=C2C(=O)C2=C(C1=O)S(=O)(=O)CCN2` (stereo not given), for which the growth is 91.7% (inactive).

On to `COc1ccc(OC)c(/C=C/c2nc(SCc3ccccc3)n(-c3ccc(Cl)cc3)n2)c1`, for which the growth is 19.1% (inactive).

Regarding `N=C(N)c1ccc(-c2ccc(-c3cccs3)s2)cc1`, the growth is 56.1% (inactive).

As for `Nc1ccn(C2CC(O)C(CO)O2)c(=O)n1` (stereo not given), the growth is 102% (inactive).

As to `S=c1[nH]ccn1-c1c(Cl)cccc1Cl`, the growth is 102% (inactive).

For the compound `COC(=O)c1c(-c2ccccc2)csc1NC(=O)c1c(-c2ccccc2)noc1C`, the growth was 36.8% (inactive).

For the compound `Cc1cc(N(CCCNc2ccnc3cc(Cl)ccc23)Cc2cccs2)nc(Cl)n1`, the growth was 36.4% (inactive).

Regarding `NC(=O)CC1(c2ccccc2)CCCCC1`, the growth is 107% (inactive).

On to `c1ccc(CP(Cc2ccccc2)c2ccccc2)cc1`, for which the growth is 101% (inactive).

In the case of `c1ccc(C(NC2CC3CCC2C3)c2ccccc2)cc1` (stereo not given), the growth was 103% (inactive).

As to `CSCCCNC(=O)c1ccc2c(c1)/C(=C/c1[nH]c(C)cc1C)C(=O)N2`, the growth is 42.9% (inactive).

Take `CCN1Cc2c(/C=C/c3ccccc3)nc3ccc(OC)cc3c2N(c2cccc(Cl)c2)C1`: the growth was 77.4% (inactive).

For the compound `O=C(Nc1nc2ccccc2s1)Nc1ccc([N+](=O)[O-])cc1Cl`, the growth was 14.4% (inactive).

In the case of `CC/C(=C(/c1ccc(OCCN(C)C)cc1)c1ccc(OC(=O)CCC(=O)c2c(C)[nH]c(/C=C3\N=C(c4ccc[nH]4)C=C3OC)c2C)cc1)c1ccccc1`, the growth was 20.7% (inactive).

As to `O=C(O)C(SC(C(=O)O)c1ccccc1)c1ccccc1` (stereo not given), the growth is 106% (inactive).

The subject of the next test is T-47D breast. The test is described as above. The following applies: 10 µM.
Consider `Cc1cc2c(C)c3cc(C)c(N)cc3nc2cc1N`, for which the growth is -2.32% (active).

For `CCCCCC(=O)c1ccc(OCCCN2CCN(C(=O)OCC)CC2)cc1`, the growth is 88.1% (inactive).

`COc1cc(/C=N/NC(=O)c2ccccc2Nc2ccnc(C(F)(F)F)c2)ccc1O`: the growth was 116% (inactive).

In the case of `Cc1ccc(CC#N)cc1C`, the growth was 98.4% (inactive).

Consider `COc1ccc(-c2nc3ncccn3c2-c2nnc(-c3ccc(F)cc3)o2)cc1`, for which the growth is 98.2% (inactive).

Take `O=[P@@]1(c2ccccc2)O[C@H](COCc2ccccc2)[C@@H](OCc2ccccc2)[C@H](OCc2ccccc2)[C@H]1O`: the growth was 72.8% (inactive).

Regarding `O=C1/C(=C\c2ccc(Cl)cc2)CN(C(=S)Nc2ccccc2)C/C1=C\c1ccc(Cl)cc1`, the growth was -2.82% (active).

With `COc1cc(-c2cc(/C=C/C(=O)c3ccc(Cl)c(Cl)c3)[nH]n2)cc(OC)c1OC`, the growth is 37% (inactive).

For `Clc1ccc(Nc2ccnc(NCCCNc3ccnc4cc(Cl)ccc34)n2)cc1`, the growth was -63.7% (active).

`O=C1OCC2=C1C(c1ccc(Cl)c(Cl)c1)c1cc3c(cc1N2CCO)OCCO3` (stereo not given): the growth was 62.2% (inactive).

Take `NC(=S)N=Nc1c(O)c2ccccc2c2ccccc12`: the growth is 68.3% (inactive).

`Cc1cccc(C)c1NC(=O)c1sc2nc3c(cc2c1N)C(=O)CCC3`: the growth is 92.8% (inactive).

For the compound `Nc1ccc2c(c1)C1(CCC2)NC(=O)NC1=O` (stereo not given), the growth was 96.3% (inactive).

Take `CN1CCC2(CC1)NC(=O)c1c(c3ccc(Cl)c(Cl)c3n1C)C2C#N` (stereo not given): the growth is 81.3% (inactive).

As for `c1ccc2c(c1)oc1c3cccnc3ccc21`, the growth was 39% (inactive).

For `COc1cc(Cl)cc(-c2nn(-c3cccc(NC(=O)Nc4ccc(Cl)c(Cl)c4)c3)cc2-c2ccncc2)c1`, the growth was 18.6% (inactive).

Regarding `Cc1cn(C2CCCCO2)c(=O)nc1NO` (stereo not given), the growth was 105% (inactive).

On to `Cc1ccc(Nc2nnc(-c3cc(-c4ccncc4)n(-c4ccccc4)n3)s2)cc1`, for which the growth was 64.5% (inactive).

For `CCOC(=O)N/N=C\C(C)=N\NC(=O)OCC`, the growth is 99.9% (inactive).

Consider `COc1ccc(-c2cc(/C=C3\C(=O)Nc4ccc(Cl)cc43)[nH]n2)cc1OC`, for which the growth was 72.2% (inactive).

On to `CNc1ccc(CSc2ccc(C)cc2)cc1`, for which the growth is 64.5% (inactive).

As for `Nc1nc(N)c2c(ccc3nccc32)[nH]1`, the growth is 73% (inactive).

On to `O=C(O)c1ccc(Cl)cc1Nc1ccc(F)cc1`, for which the growth is 78.7% (inactive).

As for `CC(C)=CCc1cc(O)cc2c1OC(C=C(C)C)C1=C2C(=O)C2=C(C1=O)S(=O)(=O)CCN2` (stereo not given), the growth was -0.36% (active).

As for `COc1ccc(OC)c(/C=C/c2nc(SCc3ccccc3)n(-c3ccc(Cl)cc3)n2)c1`, the growth is 78% (inactive).

For the compound `N=C(N)c1ccc(-c2ccc(-c3cccs3)s2)cc1`, the growth was 55.1% (inactive).

Take `Nc1ccn(C2CC(O)C(CO)O2)c(=O)n1` (stereo not given): the growth was 103% (inactive).

Consider `S=c1[nH]ccn1-c1c(Cl)cccc1Cl`, for which the growth is 91.2% (inactive).

In the case of `Cc1cc(N(CCCNc2ccnc3cc(Cl)ccc23)Cc2cccs2)nc(Cl)n1`, the growth was 22.1% (inactive).

With `NC(=O)CC1(c2ccccc2)CCCCC1`, the growth is 97.5% (inactive).

For the compound `c1ccc(CP(Cc2ccccc2)c2ccccc2)cc1`, the growth was 116% (inactive).

On to `c1ccc(C(NC2CC3CCC2C3)c2ccccc2)cc1` (stereo not given), for which the growth is 99.9% (inactive).

For the compound `CSCCCNC(=O)c1ccc2c(c1)/C(=C/c1[nH]c(C)cc1C)C(=O)N2`, the growth is 44.5% (inactive).

For the compound `CCN1Cc2c(/C=C/c3ccccc3)nc3ccc(OC)cc3c2N(c2cccc(Cl)c2)C1`, the growth is 55.1% (inactive).

`O=C(Nc1nc2ccccc2s1)Nc1ccc([N+](=O)[O-])cc1Cl`: the growth was 61.7% (inactive).

Take `CC/C(=C(/c1ccc(OCCN(C)C)cc1)c1ccc(OC(=O)CCC(=O)c2c(C)[nH]c(/C=C3\N=C(c4ccc[nH]4)C=C3OC)c2C)cc1)c1ccccc1`: the growth is 22.7% (inactive).

These data come from PubChem BioAssay (NCI).
